Source: PubChem (The Scripps Research Institute Molecular Screening Center)
An excerpt weighted towards active compounds, which were near 2.3% of everything screened.
Fam108B counter: mouse Fam108B serine hydrolase inhibitors, primary screen, counter-screen for RBBP9 inhibitor project, biochemical, fluorescence polarization; recombinant Fam108B, FP-Rh probe fluorescence polarization; inhibition, % at 9.51 µM; hit rate 0.33% among 300,000;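 active = inhibition above the screen mean inhibition plus 3 SD, computed separately per campaign, cut at about 18% in these data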;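 also: inhibitors lower polarization as less probe binds the enzyme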
PME-1 inh: PME-1 inhibitors via competitive probe labeling, primary screen, biochemical, fluorescence polarization, FP-Rh probe, HTS | Protein phosphatase methylesterase 1 (Homo sapiens), Q9Y570 | recombinant PME-1 | inhibition, % at 5.9 µM | hit rate 0.53% among 320,000;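 active = inhibition above the campaign mean of all compounds plus 3 SD, cut at about 26% in these data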;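 also: competitive labeling of PME-1 active site by serine hydrolase directed probe; 0% = PME-1 with DMSO and 100% = wells lacking PME-1 enzyme; inhibitors block probe labeling so polarization falls and inhibition rises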
PAD4 inh: human PAD4 inhibitors, primary screen, biochemical, fluorescence polarization, 1536-well format; inhibition, % at 6.36 µM; hit rate 0.41% among 330,000; recombinant PAD4, RCA probe fluorescence polarization;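 active = percent inhibition above a cutoff equal to the mean of all tested compounds plus 3 SD, cut at about 15% in these data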;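 also: 0% = PAD4 with RCA probe and DMSO and 100% = probe without PAD4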
Target sequence (Q9UM07 whole entry, looked up): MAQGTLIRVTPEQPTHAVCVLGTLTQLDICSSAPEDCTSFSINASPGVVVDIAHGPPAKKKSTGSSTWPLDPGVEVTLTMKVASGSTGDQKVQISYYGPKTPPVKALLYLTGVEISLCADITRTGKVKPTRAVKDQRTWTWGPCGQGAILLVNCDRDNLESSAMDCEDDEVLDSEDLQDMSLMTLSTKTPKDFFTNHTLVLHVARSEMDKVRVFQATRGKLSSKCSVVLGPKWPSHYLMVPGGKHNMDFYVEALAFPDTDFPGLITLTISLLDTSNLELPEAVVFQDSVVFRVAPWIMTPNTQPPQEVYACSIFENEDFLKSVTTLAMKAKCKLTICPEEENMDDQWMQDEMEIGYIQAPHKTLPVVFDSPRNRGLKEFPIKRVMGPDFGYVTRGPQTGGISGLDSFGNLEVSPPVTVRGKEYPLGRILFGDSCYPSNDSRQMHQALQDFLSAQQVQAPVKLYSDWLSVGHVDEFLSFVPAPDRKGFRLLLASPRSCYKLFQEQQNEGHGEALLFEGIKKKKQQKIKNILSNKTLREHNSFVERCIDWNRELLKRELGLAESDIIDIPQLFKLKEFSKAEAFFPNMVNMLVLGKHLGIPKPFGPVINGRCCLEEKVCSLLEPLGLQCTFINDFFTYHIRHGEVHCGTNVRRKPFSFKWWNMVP
GSTO1 counter: inhibitors of recombinant GSTO1, primary screen, counter-screen for RBBP9 inhibitor project, biochemical, fluorescence polarization | activity-based probe fluorescence polarization | AID 1974, 2009 | inhibition, % at 5.96 µM | Glutathione S-transferase omega-1 (Homo sapiens), P78417 | hit rate 1.1% among 300,000;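 active = inhibition above the campaign mean inhibition plus 3 SD, cut at about 35% in these data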;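 also: 0% = GSTO1-1 with DMSO and 100% = wells lacking GSTO1-1 enzyme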
pPAFAH inh: pPAFAH enzyme inhibitors, primary screen, biochemical, fluorescence polarization, human; recombinant pPAFAH, FP-rhodamine probe fluorescence polarization; inhibition, % at 3.39 µM; hit rate 1.5% among 330,000; AID 463082, 2010; Platelet-activating factor acetylhydrolase (Homo sapiens), Q13093;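 active = inhibition above the mean inhibition across the screen plus 3 SD, cut at about 25% in these data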;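 also: inhibitors block binding of the rhodamine activity-based probe so polarization drops; 0% = enzyme with DMSO and 100% = wells lacking pPAFAH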
pPAFAH confirm: pPAFAH (PLA2G7) enzyme inhibitors, confirmation, biochemical, fluorescence polarization, human; shares compounds with pPAFAH inh; hit rate 72% among 2,300; recombinant pPAFAH, FP-Rh probe fluorescence polarization; inhibition, % at 3.39 µM; AID 463230, 2010;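 active = mean inhibition of the triplicate above the hit cutoff set for the earlier primary screen, cut at about 25% in these data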;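 also: 0% = enzyme with DMSO and 100% = wells lacking pPAFAH enzyme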
An asterisk follows results filed as active; nt = not tested or not shown.

SMILES | Fam108B counter | PME-1 inh | PAD4 inh | GSTO1 counter | pPAFAH inh | pPAFAH confirm
O=c1cc(-c2ccc(C3CCCCC3)cc2)[nH][nH]1 | 5.8 | 4.2 | -17.8 | 19.2 | 35.1* | 5.4
CCn1c(C)cc(/C=C2/SC(=S)NC2=O)c1C | 2.5 | 1.7 | -5.6 | 34.1 | 16.6 | nt
Cn1cccc1/C=C1\SC(=S)N(NC(=O)c2ccccc2O)C1=O | 1.2 | -0.6 | -8.9 | 19.0 | 11.3 | nt
Cc1cccc(-n2c(C)cc(/C=C3\NC(=O)NC3=O)c2C)c1 | -7.4 | 2.3 | -4.9 | -0.4 | -3.0 | nt
COc1ccc(N(CC(O)CN2CCOCC2)S(=O)(=O)c2ccc(C)cc2)cc1 (stereo unspecified) | -2.0 | -6.3 | 1.4 | 7.5 | -5.1 | nt
CCOc1ccc2cc(C#N)c(SCC(=O)N3CCOCC3)nc2c1 | 0.6 | 4.4 | -0.4 | -12.2 | 81.5* | 6.3
COc1ccc(N2C(=O)c3ccccc3C2O)cc1 (stereo unspecified) | 9.7 | 3.6 | 1.1 | 3.7 | 0.2 | nt
Cc1cccc(CS(=O)(=O)Cc2ccc(C(=O)NCCCN3CCOCC3)o2)c1 | -0.4 | 8.8 | -3.2 | 1.2 | 11.6 | nt
CCCCCCc1c(C)c2ccc(OCC(=O)N[C@@H](Cc3ccccc3)C(=O)O)cc2oc1=O | -5.4 | -3.8 | -0.6 | -17.2 | 38.3* | 20.6
O=C(CCCN1C(=O)/C(=C\c2ccccc2)SC1=S)Nc1cccc(C(=O)O)c1 | -0.4 | 0.2 | -3.8 | 20.2 | 4.3 | nt
C[C@]12CC[C@@H]3c4ccc(O)cc4CC[C@H]3[C@@H]1CC[C@@H]2O | -2.9 | -0.5 | -5.0 | 1.7 | 3.5 | nt
CC(C)=CCc1c2c(c(O)c3c(=O)c4c(oc13)-c1cc(O)c(O)cc1OC4C=C(C)C)C=CC(C)(C)O2 (stereo unspecified) | 0.2 | 1.5 | 1.5 | 8.2 | 37.1* | 52.0*
NNC(=O)c1cc2ccccc2cc1O | 11.8 | 11.3 | -4.1 | 2.9 | 43.3* | 0.9
N=C1C(c2ccccc2)=C(O)CN1c1cccc(S(=O)(=O)N2CCOCC2)c1 | 1.0 | -6.9 | 2.0 | -2.5 | 43.6* | 2.0
CCc1ccc(NC(=O)Nc2ccc3c(c2)N(C)C(=O)CS3)cc1 | 6.9 | -12.8 | -3.5 | -12.1 | 37.1* | 24.5
COc1cccc(N2C(=NC(=O)C3CCCO3)SC3CS(=O)(=O)CC32)c1 (stereo unspecified) | 2.9 | -3.8 | -1.0 | 6.3 | 1.6 | nt
N#CC1=C(N)Oc2cc(N)ccc2C1c1ccc(Cl)cc1 (stereo unspecified) | 2.7 | -4.7 | -6.9 | -5.5 | 42.7* | -0.1
CC(=O)Nc1cccc(C(=O)NC2CCCc3c2cnn3-c2cc(C)cc(C)c2)c1 (stereo unspecified) | -0.5 | 1.4 | -0.2 | -2.2 | 2.5 | nt
CC(C)(C)c1ccc(C(=O)N2CCC(C(=O)NC3CCCCCC3)CC2)cc1 | -0.3 | 1.3 | -1.7 | -1.7 | 3.6 | nt
O=C(OCC(=O)N1CCN(C(=O)c2ccco2)CC1)c1cncc(Br)c1 | nt | -4.2 | 2.2 | nt | 0.6 | nt
O=S(=O)(c1ccc2c(c1)CCCN2)N1CCCC1 | nt | 1.0 | -1.1 | nt | -1.7 | nt
CC1CCC(NC(=O)c2cc(S(=O)(=O)N3CCCCC3)ccc2N2CCOCC2)CC1 (stereo unspecified) | nt | 5.5 | 1.5 | nt | -1.2 | nt
COc1ccc2cc(/C(C)=N/NC(=O)c3cc(-c4cccnc4)nc4ccccc34)ccc2c1 | 0.3 | 0.2 | 2.1 | 2.3 | -1.1 | nt
CC(Oc1ccccc1F)C(=O)NNC(=O)CCNC(=O)c1ccccc1Cl (stereo unspecified) | -4.4 | -3.6 | 5.5 | 3.6 | 53.9* | -0.9
CCN(CC)S(=O)(=O)c1cccc(C(=O)N/N=C/c2cccc(O)c2O)c1 | -0.2 | 13.8 | -11.7 | 43.0* | 41.1* | 29.3*
Cc1nn(CCC(=O)O)c2nc(-c3cccnc3)cc(C(F)(F)F)c12 | 2.8 | -9.3 | -4.7 | -2.0 | -0.1 | nt
Cc1ccc(CNC(=O)c2c(-c3ccccc3Cl)noc2C)cc1 | -2.5 | -2.7 | 5.5 | 0.4 | -1.0 | nt
CC(OC(=O)c1ccccc1Nc1ccc(SC(F)F)cc1)C(N)=O (stereo unspecified) | 2.0 | -3.9 | 0.3 | 0.6 | 35.3* | 23.5
Cc1ccc(NC(=O)COc2cccc(/C=C3\SC(=S)N(CCC(=O)O)C3=O)c2)cc1Cl | -5.3 | 32.5* | -9.9 | -30.4 | 40.2* | 26.6*
